Laboratory results reported in PubChem BioAssay AID2061166 (Soto Lab, Mitchell Center for Alzheimers Disease and …, 2025).
Values without a mark were called inactive. Calls of active or inactive are those of the source.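 How the source made its calls: active means mean tau seeding fluorescence area under 1% of vehicle, meaning inhibition above a set limit; inactive means the rest.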

target: Microtubule-associated protein tau (Homo sapiens) (UniProt P10636); test: inhibitors of seeded tau aggregation, primary screen, biochemical, seed amplification, ThT fluorescence (AID 2061166); conditions: Recombinant tau seeded by AD brain, ThT fluorescence AUC; at 100 µM; hits give high values
Sequence (P10636 whole entry, looked up): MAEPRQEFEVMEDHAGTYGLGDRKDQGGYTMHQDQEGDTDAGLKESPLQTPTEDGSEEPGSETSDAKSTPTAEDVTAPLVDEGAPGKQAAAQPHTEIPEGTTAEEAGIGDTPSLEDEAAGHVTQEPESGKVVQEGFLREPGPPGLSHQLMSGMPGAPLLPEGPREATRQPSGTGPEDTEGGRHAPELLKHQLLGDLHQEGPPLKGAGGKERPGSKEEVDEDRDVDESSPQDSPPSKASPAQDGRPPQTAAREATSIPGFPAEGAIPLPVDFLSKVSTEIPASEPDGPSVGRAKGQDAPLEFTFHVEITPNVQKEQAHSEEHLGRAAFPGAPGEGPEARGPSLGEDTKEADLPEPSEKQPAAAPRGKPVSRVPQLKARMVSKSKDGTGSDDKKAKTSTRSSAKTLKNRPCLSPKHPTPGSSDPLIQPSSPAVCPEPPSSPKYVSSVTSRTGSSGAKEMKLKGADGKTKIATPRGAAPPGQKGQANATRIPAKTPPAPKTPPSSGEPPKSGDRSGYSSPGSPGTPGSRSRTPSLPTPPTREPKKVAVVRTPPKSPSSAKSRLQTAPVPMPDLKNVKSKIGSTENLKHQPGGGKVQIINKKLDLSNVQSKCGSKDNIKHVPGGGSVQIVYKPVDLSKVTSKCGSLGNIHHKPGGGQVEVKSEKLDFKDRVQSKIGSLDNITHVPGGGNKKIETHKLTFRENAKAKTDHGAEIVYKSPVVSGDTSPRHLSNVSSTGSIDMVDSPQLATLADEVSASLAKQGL

Row | SMILES | inhibition
1 | Nc1nc(Cl)nc2c1ncn2C1CC(O)C(CO)O1 (configuration not stated) | -52.8%
2 | O=C(OC1CC2CCC(C1)[N+]21CCCC1)C(O)(c1ccccc1)c1ccccc1 (configuration not stated) | 16.5%
3 | CNc1ccc2nc3ccc(=[N+](C)C)cc-3sc2c1 | 100% (active)
4 | CN=c1ccc2nc3ccc(N)cc3sc-2c1 | 100% (active)
5 | O=C(C=Cc1ccc(O)c(O)c1)OC(Cc1ccc(O)c(O)c1)C(=O)O (configuration not stated) | 95%
6 | CN1CC(C(=O)NC2(C)OC3(O)C4CCCN4C(=O)C(Cc4ccccc4)N3C2=O)CC2c3cccc4[nH]cc(c34)CC21 (configuration not stated) | 34.2%
7 | N=c1ccc2nc3ccc(N)cc3sc-2c1 | 100% (active)
8 | COc1cc(C(C)=O)ccc1OCCCN1CCC(c2noc3cc(F)ccc23)CC1 | -61.2%
9 | O=c1c(O)c(-c2cc(O)c(O)c(O)c2)oc2cc(O)cc(O)c12 | 95.3%
10 | O=C(O)c1ccccc1O | 11.4%
11 | COC1CC2CCC(C)C(O)(O2)C(=O)C(=O)N2CCCCC2C(=O)OC(C(C)CC2CCC(OCCO)C(OC)C2)CC(=O)C(C)/C=C(\C)C(O)C(OC)C(=O)C(C)CC(C)/C=C/C=C/C=C/1C (configuration not stated) | 19.2%
12 | CN(CCOc1ccc(CC2SC(=O)NC2=O)cc1)c1ccccn1 (configuration not stated) | -61%
13 | COC(=O)C1=COC(OC2OC(CO)C(O)C(O)C2O)C2C1CC(O)C2C (configuration not stated) | -52.1%
14 | CC1CCC2(C(=O)O)CCC3(C)C(=CCC4C5(C)CC(O)C(O)C(C)(CO)C5C(O)CC43C)C2C1C (configuration not stated) | 31%
15 | COC1CC2CCC(C)C(O)(O2)C(=O)C(=O)N2CCCCC2C(=O)OC(C(C)CC2CCC(O)C(OC)C2)CC(=O)C(C)/C=C(\C)C(O)C(OC)C(=O)C(C)CC(C)/C=C/C=C/C=C/1C (configuration not stated) | 14%
16 | Cc1c(N)c(=O)n(-c2ccccc2)n1C | 0.254%
17 | CCN(CC)CCNC(=O)c1c(C)[nH]c(/C=C2\C(=O)Nc3ccc(F)cc32)c1C | 98.6%
